# Results filed as inconclusive are left out. Active and inactive are the calls of the source. Unless noted, calls come from the whole dose curve; as a rule, active = well fitted curve in the direction sought with a large enough effect; inconclusive = small, poorly fitted or top-dose-only effect, or another doubt; inactive = no such curve, though single readings can be large; an effect the other way counts as inactive or inconclusive.
# How the values were obtained:
# [1] = qHTS to identify inhibitors of the type 1 interferon - major histocompatibility complex class I in skeletal muscle: primary screen against the NCATS Mechanism Interrogation Plate v5.0 (MIPE) Libary (AID 1347411); note: nearly all actives have a fitted effect of over 65% in size; note: potency is the fitted concentration of half-maximal effect;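 for activity change, negative = inhibition: plate controls were vehicle for no effect and reference inhibitor for full effect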
# In short: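 Immortalized human myoblasts (C25cl48) with HiBit knocked into endogenous HLA-B*08:01 were stimulated with 4 ng/ml IFN-beta and given compounds in 11-point 1:3 titration from 46 uM. After 24 h at 37 C, lytic HiBiT luminescence was read.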
# [2] = Primary qHTS for inhibitors of nuclear receptor binding SET domain protein 2 (NSD2) in an isogenic RCH-ACV NSD2 p.E1099K mutant (9B) (AID 1645876); note: nearly all actives have a fitted effect of over 70% in size; note: potency is the fitted concentration of half-maximal effect; for activity change, negative = viability loss: % is set by controls: 0 for no effect and ±100 for the full control effect
# [3] = Primary qHTS for inhibitors of nuclear receptor binding SET domain protein 2 (NSD2) in an RCH-ACV wild type WT cells (2C) (AID 1645877); note: nearly all actives have a fitted effect of over 70% in size; note: potency is the fitted concentration of half-maximal effect; for activity change, negative = cell killing: % is set by controls: 0 for no effect and ±100 for the full control effect
# [4] = target: Glutathione peroxidase 1 (Homo sapiens) (UniProt P07203); assay: Primary qHTS Assay for Inhibitors of Recombinant Selenoprotein Glutathione Peroxidase 1 (GPX1) (AID 1845191); note: nearly all actives have a fitted effect of over 65% in size
# Sequence of Glutathione peroxidase 1 (Homo sapiens) (P07203 whole entry, looked up): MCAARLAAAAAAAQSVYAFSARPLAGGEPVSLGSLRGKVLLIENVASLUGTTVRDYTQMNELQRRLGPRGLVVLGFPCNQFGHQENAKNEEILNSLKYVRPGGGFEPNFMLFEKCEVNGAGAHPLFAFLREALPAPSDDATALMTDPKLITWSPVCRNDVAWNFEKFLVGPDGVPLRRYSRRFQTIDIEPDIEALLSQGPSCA
# In short: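 Recombinant GPX1 (10 nM final) was preincubated with compound for 30 min at room temperature, then reacted with 1 mM GSH, 0.5 mM CHP, 0.5 mM NADPH and 100 nM glutathione reductase; NADPH fluorescence (340/450 nm) was read at 0 and 15 min.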
# [5] = target: Phospholipid hydroperoxide glutathione peroxidase GPX4 (Homo sapiens) (UniProt P36969); assay: Primary qHTS Assay for Inhibitors of Recombinant Selenoprotein Glutathione Peroxidase 4 (GPX4) (AID 1845192); settings: outcome: dose series up to 50 µM unless noted; note: nearly all actives have a fitted effect of over 65% in size; note: potency is the fitted concentration of half-maximal effect; for activity change, negative = inhibition: series mostly up to about 50 µM; % is set by controls: 0 for no effect and ±100 for the full control effect
# Sequence of Phospholipid hydroperoxide glutathione peroxidase GPX4 (Homo sapiens) (P36969 whole entry, looked up): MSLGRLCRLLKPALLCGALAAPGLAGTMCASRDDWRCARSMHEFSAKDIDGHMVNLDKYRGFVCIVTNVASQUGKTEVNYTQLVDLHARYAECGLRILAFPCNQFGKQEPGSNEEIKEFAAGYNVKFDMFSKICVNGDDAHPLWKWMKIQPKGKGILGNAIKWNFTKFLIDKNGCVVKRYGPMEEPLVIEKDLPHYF
# In short: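 GR-coupled readout: 100 nM GR, 1 mM GSH, 0.5 mM NADPH; NADPH fluorescence (ex 340/em 450 nm) read at t=0 and after 15 min RT. GPX4 200 nM, preincubated 30 min with compound; substrate 0.5 mM CHP.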
# [6] = qHTS drug screen for cell cycle checkpoint inhibitors in PARPi-resistant BRCA-mutant ovarian cancer cell lines. (AID 1963452; calls by dose curve); settings: PEO1/OlaR viability, CellTiter-Glo luminescence, 96 h, stronger effect = lower value
# In short: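 PEO1, PEO4 and PEO1/OlaR ovarian cancer cells, 600 per well, exposed 96 h at 37C to a dilution series. Viability read by CellTiter-Glo luminescence, normalized to DMSO and empty wells; activity summarized as Z-AUC.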
# [7] = measured here: PEO1 parental Z-AUC
SMILES,Potency [1],Potency [2],Potency [3],Potency [4],Potency [5],Z-AUC [6],"Z-AUC [6, 7]",Z-AUC ([6]; measured here: PEO4 Z-AUC),"activity change, negative = inhibition [1]","activity change, negative = viability loss [2]","activity change, negative = cell killing [3]",outcome [4],outcome [5]
CC1(N)CCN(c2cccnc2NC(=O)c2nc(-c3ncccc3C(F)(F)F)cnc2N)CC1,inactive,16.6 µM (active),20.9 µM (active),inactive,inactive,0.421 (inactive),-0.000608,0.765,,,,,
COCCOC(=O)N1CCN(S(=O)(=O)c2cc(F)c(Oc3ccc(Cl)cc3)c(F)c2)C(C(=O)NO)C1 (centres undefined),18.6 µM (active),5.9 µM (active),4.68 µM (active),inactive,inactive,-1.01 (inactive),-1.23,-1.17,,,,,
COCCNc1cc(NC(=O)N2CCCc3cc(CN4CCN(C)CC4=O)c(C=O)nc32)ncc1C#N,,,,,,0.715 (inactive),0.498,0.787,-1.84% [at 8.44 µM] (inactive),3.8% [at 9.23 µM] (inactive),2.96% [at 9.23 µM] (inactive),inactive [at 9.52 µM],inactive [at 9.73 µM]
CC(C)n1ncnc1-c1cn2c(n1)-c1ccc(O[C@@H](C)C(N)=O)cc1OCC2,inactive,0.934 µM (active),0.934 µM (active),inactive,inactive,-1.61 (inactive),-1.38,-1.69,,,,,
CCNC(=O)Nc1ccc(Oc2ncnc(N)c2/C=N/OC)cc1Cl,inactive,20.9 µM (active),16.6 µM (active),inactive,inactive,1.52 (inactive),1.52,1.49,,,,,
CCOC(=O)N[C@@H]1CC[C@@H]2[C@@H](C1)C[C@H]1C(=O)O[C@H](C)[C@H]1[C@H]2/C=C/c1ccc(-c2cccc(F)c2)cn1,inactive,18.6 µM (active),13.2 µM (active),inactive,inactive,0.314 (inactive),1.37,1.33,,,,,
O=C1OC(COc2ccccc2[N+](=O)[O-])CC1Cc1ccccc1 (centres undefined),inactive,inactive,inactive,inactive,inactive,-0.926 (inactive),-0.0369,-0.342,,,,,
CC(C)NCCCn1c(Sc2cc(Cl)cc(Cl)c2)nc2c(N)ncnc21,inactive,20.9 µM (active),18.6 µM (active),inactive,inactive,-1.23 (inactive),-0.363,0.533,,,,,
O=C(Nc1ccc(OC(F)(F)Cl)cc1)c1cnc(N2CC[C@@H](O)C2)c(-c2ccn[nH]2)c1,inactive,16.6 µM (active),14.8 µM (active),inactive,inactive,-1.46 (inactive),-0.874,-0.386,,,,,
O=C(NCc1ccc(S(=O)(=O)c2cccc(C(F)(F)F)c2)cc1)c1cnc2[nH]ncc2c1,inactive,0.0132 µM (active),0.0263 µM (active),inactive,inactive,-2.19 (inactive),-2.73,-2.28,,,,,
Cc1cc(C)c(S(=O)(=O)N(CCc2cccc(Br)c2)Cc2ccc(-c3cccc(S(C)(=O)=O)c3)cc2)c(C)c1,inactive,inactive,inactive,inactive,inactive,0.662 (inactive),0.747,0.467,,,,,
N#Cc1ccc(N(Cc2ccc(Br)cc2)n2cnnc2)cc1,inactive,inactive,inactive,inactive,inactive,-0.397 (inactive),-0.74,-0.908,,,,,
CC#Cc1cncc(-c2ccc3c(c2)[C@@]2(N=C(C)C(N)=N2)C2(CCC(OC)CC2)C3)c1 (some centres undefined),inactive,inactive,inactive,inactive,inactive,1.27 (inactive),0.521,0.345,,,,,
CN1CCCN(C(=O)c2cccc(-c3ccc(/C=C4/C(=O)Nc5ccc(Cl)cc54)o3)c2)CC1,8.29 µM (active),0.186 µM (active),0.166 µM (active),inactive,inactive,0.657 (inactive),-0.436,-0.635,,,,,
Cc1cnc(NC(=O)c2cc(Oc3cnc(C(=O)N(C)C)nc3)c3cc(C)oc3c2)cn1,inactive,inactive,inactive,inactive,inactive,-1.14 (inactive),-0.452,0.0814,,,,,
CC1(N)CCN(c2cnc(-c3cccc(Cl)c3Cl)c(N)n2)CC1,inactive,inactive,inactive,inactive,inactive,-0.468 (inactive),-0.626,-0.55,,,,,
O=C(NO)c1ccc(C2=Nc3ccccc3Oc3ccccc32)cc1,18.6 µM (active),2.95 µM (active),2.63 µM (active),inactive,inactive,-0.476 (inactive),-1.06,-1.1,,,,,
O=c1oc2c(C3OCCCO3)c(O)ccc2c2c1CNCC2,inactive,inactive,inactive,inactive,14.3 µM (active),0.112 (inactive),-0.774,-0.202,,,,,

# From PubChem BioAssay (NCATS)
